Test [1] is described as follows: Wnt pathway potentiators raising nuclear beta-catenin – imaging, WNT3A-conditioned medium, mouse C2C12, NPC library, primary screen (AID 1117326; in the data active = nuclear beta-catenin stimulation mostly above about 4.2%, no sharp cut-off; inactive = mostly below about 10%). As to conditions: stronger effect = higher value.
Test [2] in a line: stimulators of insulin release from INS-1E, primary screen, cell-based, 5 mM glucose, NPC library (AID 1117329;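 active = compound raises insulin release from rat beta cells at 5 mM glucose, no numeric limit stated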). Conditions: rat INS-1E insulin secretion, at 10 µM, stronger effect = higher value.
The nature of test [3]: growth inhibition of GSK3B-pretreated HCT116 cells – cell-based, CellTiter-Glo, 0.2 to 20 µM (AID 1117336;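 active = compounds lowering colon cancer cell viability after pretreatment blocking the GSK3B kinase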). Conditions: HCT116 viability after GSK3B inhibitor, at 20 µM, stronger effect = higher value. (In general: ATP-based viability assays read luminescence as a measure of living cells.)
A short description of test [4]: inhibition of endothelial tube formation, primary screen, imaging, VEGF stimulated, CD31 staining, tube area, NPC library (AID 1117340;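 active = compound that reduces growth-factor-driven endothelial tube area in a mixed cell culture, no cutoff stated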). As to conditions: VEGF-stimulated ADSC/ECFC co-culture, at 10 µM, stronger effect = higher value.
The nature of test [5]: GLP1 release stimulators, primary, NCI-H716, NPC library (AID 1117341;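 active = compound raises GLP1 secretion from the human gut endocrine cells, with no numeric limit stated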). As to conditions: NCI-H716 cells, at 10 µM, stronger effect = higher value.
Test [6] in a line: HCT116 colon cancer cell growth inhibition, primary screen, CellTiter-Glo luminescence, NPC library (AID 1117342;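 active = compounds that lower survival of HCT116 colon cancer cells in the luminescence readout, no numeric limit stated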). Conditions: at 20 µM (top of the series).
A short description of test [7]: reduced SW480 viability measured with CellTiter-Glo, NPC library, primary (AID 1117343;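 active = compounds that lower viability of the colon cancer cells in the luminescence readout, with no numeric limit stated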). Conditions: CellTiter-Glo luminescence; at 20 µM (top of the series).
A short description of test [8]: NPC library primary testing for decreased DLD-1 cell viability via CellTiter-Glo (AID 1117346;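 active = compounds that lower survival of DLD-1 colon cancer cells in the luminescence readout, no cutoff given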). Conditions: DLD-1 viability, CellTiter-Glo luminescence; at 20 µM (top of the series).
For test [9], the target named is 6-phosphogluconate dehydrogenase, decarboxylating (Homo sapiens) (UniProt P52209). Kind of test: inhibition of human phosphogluconate dehydrogenase – biochemical, recombinant enzyme, NADPH absorbance, primary screen (AID 1159550;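 active = at least 20% inhibition of 6-phosphogluconate dehydrogenase activity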). As to conditions: recombinant 6PGD, NADPH absorbance 341 nm; at 10 µM; stronger effect = higher value.
Chain of 6-phosphogluconate dehydrogenase, decarboxylating (Homo sapiens) (P52209 whole entry, looked up): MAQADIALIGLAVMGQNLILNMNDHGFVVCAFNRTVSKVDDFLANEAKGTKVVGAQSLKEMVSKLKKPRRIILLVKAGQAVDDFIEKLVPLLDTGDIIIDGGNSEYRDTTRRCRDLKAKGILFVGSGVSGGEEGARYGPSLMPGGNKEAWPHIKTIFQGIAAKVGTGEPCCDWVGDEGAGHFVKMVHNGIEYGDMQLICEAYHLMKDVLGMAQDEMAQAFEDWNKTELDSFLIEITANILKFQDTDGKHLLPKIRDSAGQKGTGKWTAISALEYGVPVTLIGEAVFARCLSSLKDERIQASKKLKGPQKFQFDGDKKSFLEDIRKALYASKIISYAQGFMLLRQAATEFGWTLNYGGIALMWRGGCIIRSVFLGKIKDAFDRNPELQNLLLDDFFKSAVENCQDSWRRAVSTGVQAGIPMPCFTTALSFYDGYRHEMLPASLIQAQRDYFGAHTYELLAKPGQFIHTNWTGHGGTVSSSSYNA
Test [10] can be described thus: modulation of C. elegans fzo-1 (AID 1259413; call rule not given here;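 note: fzo-1 mutant C. elegans worms in liquid wells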). Conditions: C. elegans fzo-1 modulator screen, mean read-out; stronger effect = higher value.
The nature of test [11]: EMT-state selective cytotoxicity in co-culture – imaging, PC-3E GFP, TEM4-18 mCherry, primary screen (AID 1345086;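 active = compounds killing one labelled cell type while sparing the other, by normalised counts and ratio limits, not self-fluorescent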;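 for all read-outs here: cells exposed to compound for 72 h before imaging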;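 for red/green cell ratio (normalised): normalised mesenchymal count divided by normalised epithelial count so high means epithelial killing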). As to conditions: PC-3E GFP / TEM4-18 mCherry co-culture, imaging cell counts, at 1 µM; for red/green cell ratio (normalised): actives lie on both sides, counts scaled to control wells, 1 = unselective.
Test [12] is described as follows: MELAS cybrid and Rieske KO viability enhancers – cell-based, MELAS cybrids, Rieske KO mouse fibroblasts, CellTiter-Glo, primary screen (AID 1508586;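 active = mean z-score across replicates of 1.96 or higher in either the MELAS or the Rieske mutant cell line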;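 note: z relative to plate mean and SD of compound and empty wells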). As to conditions: low glucose.
Test [13] has as its target NAD(+) hydrolase SARM1 (Homo sapiens) (UniProt Q6SZW1). Briefly: blocking NAD cleavage by SARM1 SAM-TIR – cell lysate, NAD-Glo luminescence (AID 1508614;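 active = compound whose remaining NAD level is above about 45 nM, limit read from the data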;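 note: higher remaining NAD means stronger inhibition of SARM1 NADase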). Conditions: SAM-TIR HEK293T lysate NADase, at 1 µM, stronger effect = higher value.
In test [14] the target is Mitogen-activated protein kinase 7 (Homo sapiens) (UniProt Q13164). Briefly: Gal4-ERK5 driven luciferase induction – cell-based, HTS, primary screen (AID 1508626;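 active = luciferase signal above three times the same-plate solvent-only control wells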;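 note: luciferase driven by Gal4-ERK5 fusion binding five Gal4 sites before minimal TATA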). Conditions: HeLa Gal4-ERK5 transactivation, 18 h, at 5 µM, stronger effect = higher value.
Chain of Mitogen-activated protein kinase 7 (Homo sapiens) (Q13164 whole entry, looked up, the tested form may be a part): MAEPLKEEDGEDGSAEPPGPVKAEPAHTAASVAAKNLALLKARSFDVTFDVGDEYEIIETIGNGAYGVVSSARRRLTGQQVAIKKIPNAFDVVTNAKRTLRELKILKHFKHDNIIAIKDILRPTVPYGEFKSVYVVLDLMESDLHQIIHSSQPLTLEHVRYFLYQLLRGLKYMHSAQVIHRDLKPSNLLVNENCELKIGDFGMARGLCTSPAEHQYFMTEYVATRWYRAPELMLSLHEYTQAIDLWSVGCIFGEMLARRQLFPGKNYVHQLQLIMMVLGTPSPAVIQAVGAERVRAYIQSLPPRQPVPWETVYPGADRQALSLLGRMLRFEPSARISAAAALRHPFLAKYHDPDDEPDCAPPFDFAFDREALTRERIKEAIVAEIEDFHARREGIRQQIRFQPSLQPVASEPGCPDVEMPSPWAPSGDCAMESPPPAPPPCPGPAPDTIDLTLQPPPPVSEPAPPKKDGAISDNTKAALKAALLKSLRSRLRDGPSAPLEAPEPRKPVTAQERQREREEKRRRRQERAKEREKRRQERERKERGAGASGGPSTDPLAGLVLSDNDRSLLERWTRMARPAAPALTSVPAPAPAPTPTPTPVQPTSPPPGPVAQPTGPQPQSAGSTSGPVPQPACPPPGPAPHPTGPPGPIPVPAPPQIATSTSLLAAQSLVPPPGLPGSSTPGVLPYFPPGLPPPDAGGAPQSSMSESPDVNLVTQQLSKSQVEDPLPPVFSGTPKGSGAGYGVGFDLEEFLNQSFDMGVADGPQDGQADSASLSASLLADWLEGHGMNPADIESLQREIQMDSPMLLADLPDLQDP
The subject of the next test is F380Y. Kind of test: BK channel mutant inhibitors and activators – cell-based, U2OS BacMam, thallium flux, beta subunits, selectivity assay, profiling panel (AID 1259406).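 Note: initial slope of Thallos dye fluorescence rise after thallium is added; log ratio against the mean of 0.3% DMSO vehicle wells on the same plate.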 As to conditions: U2OS BacMam BK variants, at 30 µM.
For another test, the system named is F380Y/beta1. Described as above. As to conditions: U2OS BacMam BK variants, at 30 µM.
A further test relates to F380Y/beta2Delta. Described as above. Conditions: U2OS BacMam BK variants, at 30 µM.
The test system of the next test is F380Y/beta4. The description is as above. Conditions: U2OS BacMam BK variants, at 30 µM.
Test [15] has as its target Calcium-activated potassium channel subunit alpha-1 (Homo sapiens) + Leucine-rich repeat-containing protein 26 (Homo sapiens) (UniProt Q12791+Q2I0M4). The description is as above. Conditions: U2OS BacMam BK variants, F380Y/Slo1WT/gamma1, at 30 µM.
Where [16] appears, read: measured here: epithelial PC-3E GFP cell survival.
Where [17] appears, read: measured here: mesenchymal TEM4-18 mCherry cell survival.
Setting [18] is: MELAS cybrid survival, CellTiter-Glo 48 h, stronger effect = higher value.
[19] abbreviates: Rieske KO mouse fibroblast survival, CellTiter-Glo 72 h.

Values joined by “and” are separate entries in the source; they are usually repeats but may differ in a detail not shown here. Equal values may be shown once. Active and inactive are the calls of the source.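 Rule for the calls, unless noted: active = thallium flux through the channel raised or lowered by more than 3 SD from vehicle-only wells, actives on both sides; inactive = the rest.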

Chain of NAD(+) hydrolase SARM1 (Homo sapiens) (Q6SZW1 whole entry, looked up, the tested form may be a part): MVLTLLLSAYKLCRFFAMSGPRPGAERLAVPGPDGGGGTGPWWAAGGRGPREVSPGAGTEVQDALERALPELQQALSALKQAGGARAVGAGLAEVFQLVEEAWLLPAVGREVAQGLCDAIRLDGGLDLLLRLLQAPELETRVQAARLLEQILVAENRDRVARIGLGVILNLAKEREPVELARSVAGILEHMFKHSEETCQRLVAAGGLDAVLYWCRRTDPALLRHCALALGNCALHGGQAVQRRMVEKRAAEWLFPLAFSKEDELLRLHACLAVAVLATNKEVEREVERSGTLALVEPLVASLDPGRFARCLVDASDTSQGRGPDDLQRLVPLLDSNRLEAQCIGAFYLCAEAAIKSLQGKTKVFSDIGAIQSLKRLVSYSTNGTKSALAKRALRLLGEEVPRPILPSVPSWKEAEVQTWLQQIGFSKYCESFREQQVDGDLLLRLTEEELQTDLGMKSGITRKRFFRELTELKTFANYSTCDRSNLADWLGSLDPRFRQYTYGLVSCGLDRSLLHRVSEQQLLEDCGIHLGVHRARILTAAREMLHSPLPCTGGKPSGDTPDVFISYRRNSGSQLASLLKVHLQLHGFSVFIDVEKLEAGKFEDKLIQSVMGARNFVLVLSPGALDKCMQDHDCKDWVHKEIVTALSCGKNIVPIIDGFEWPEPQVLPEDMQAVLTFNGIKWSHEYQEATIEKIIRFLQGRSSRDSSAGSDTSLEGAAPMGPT
Chain of Calcium-activated potassium channel subunit alpha-1 (Homo sapiens) + Leucine-rich repeat-containing protein 26 (Homo sapiens) (Q2I0M4 whole entry, looked up, one chain of several): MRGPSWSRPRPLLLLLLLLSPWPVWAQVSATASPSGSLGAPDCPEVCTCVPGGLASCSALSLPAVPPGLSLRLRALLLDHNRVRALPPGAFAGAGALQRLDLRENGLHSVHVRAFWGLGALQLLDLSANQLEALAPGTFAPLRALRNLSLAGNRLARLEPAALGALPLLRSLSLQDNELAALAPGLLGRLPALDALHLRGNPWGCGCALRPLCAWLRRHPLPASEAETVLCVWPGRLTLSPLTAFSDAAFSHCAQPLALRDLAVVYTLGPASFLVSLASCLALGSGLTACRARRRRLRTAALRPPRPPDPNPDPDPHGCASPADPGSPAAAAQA

What is called inhibition is the relative decrease from the control value, in per cent. Regarding `NCC(=O)CCC(=O)O`, the nuclear beta-catenin stimulation in [1] (at 10 µM) was 0.4% (inactive); in [1] (stimulation, at 2 µM), -0.9%. Also, the insulin secretion stimulation in test [2] is 1.9% (inactive). Besides, the viability decrease in test [3] is 26.6% (inactive). Besides, the tube area decrease in test [4] is -10.4% (inactive). The GLP1 secretion stimulation in [5] is -1.4% (inactive). In addition, the inhibition of viability in test [6] was 18.9% (inactive). Besides, the viability decrease (inhibition) in test [7] was 19.8% (inactive); in [8] it was 1% (inactive). In addition, the inhibition in test [9] is -28.8% (inactive). Further, in test [10], the mean signal is 245 (inactive). Also, the red/green cell ratio (normalised) in test [11] is 1.08 (inactive). Moreover, the normalised cell number in test [11] (setting [16]) came out at 1.3; in [11] (setting [17]) it was 1.4. In addition, the figures for the z-score in test [12] (setting [18]) and in test [12] (setting [19]) were -0.348 (inactive) and 0.0439, respectively. Besides, the remaining NAD in [13] is 10 nM (inactive). The luciferase signal in [14] was 84 AU (inactive). The log fold change Tl+ flux with F380Y is -0.035 (inactive); in the test on F380Y/beta1, -0.00533 (inactive); in the test on F380Y/beta2Delta, -0.0239 (inactive); with F380Y/beta4 it was 0.0148 (inactive); in test [15] it was 0.011 (inactive).

With `CN(C)CCC[C@@]1(c2ccc(F)cc2)OCc2cc(C#N)ccc21`, the nuclear beta-catenin stimulation in [1] (at 10 µM) is 2.2% (inactive); in test [1] (stimulation, at 2 µM), -0.7%. Moreover, in [2], the insulin secretion stimulation was 31.7% (active). Besides, in test [3], the viability decrease is 4.6% (inactive). Moreover, in test [4], the tube area decrease was 3.6% (inactive). For the same compound, the GLP1 secretion stimulation in test [5] is 10.5% (inactive). For the same compound, the inhibition of viability in test [6] is -13.4% (inactive). Moreover, the viability decrease (inhibition) in [7] is 66.3% (active); in [8], 24.4% (inactive). The inhibition in test [9] was 8.36% (inactive). Besides, in test [10], the mean signal was 287 (inactive). In addition, the red/green cell ratio (normalised) in [11] is 0.99 (inactive). Besides, the normalised cell number is 1.13 in test [11] (setting [16]) and 1.12 in [11] (setting [17]). Besides, the z-score is -0.471 (inactive) and -0.676 (inactive) in [12] (setting [18]); -0.0102 and -1.12 in test [12] (setting [19]). The remaining NAD in test [13] is 10 nM (inactive). In addition, the log fold change Tl+ flux is 0.0406 (inactive) in the test on F380Y; -0.0013 (inactive) in the test on F380Y/beta1; 0.0188 (inactive) in the test on F380Y/beta2Delta; 0.042 (inactive) with F380Y/beta4; -0.0413 (inactive) in test [15].

Consider `CCN(CC)CCNC(=O)c1ccc(N)cc1`, for which the nuclear beta-catenin stimulation in [1] (at 10 µM) was 1.2% (inactive); in test [1] (stimulation, at 2 µM), 2.4%. In addition, in test [2], the insulin secretion stimulation was 1.1% (inactive). Moreover, the viability decrease in test [3] was 1.4% (inactive). Also, the tube area decrease in test [4] is 8.7% (inactive). Besides, the GLP1 secretion stimulation in test [5] was 2.8% (inactive). Besides, the inhibition of viability in test [6] was 15.3% (inactive). In addition, the figures for the viability decrease (inhibition) in [7] and in [8] were -11.5% (inactive) and -4.7% (inactive), respectively. For the same compound, in test [9], the inhibition is 13.2% (inactive). In [10], the mean signal was 241 (inactive). The red/green cell ratio (normalised) in [11] is 0.9 (inactive). In addition, the normalised cell number was 0.66 in [11] (setting [16]) and 0.59 in [11] (setting [17]). For the same compound, the z-score was -0.241 (inactive) and -0.159 (inactive) and 0.703 (inactive) in [12] (setting [18]); -0.144 and -0.31 and 0.675 in test [12] (setting [19]). Besides, the remaining NAD in [13] was 10 nM (inactive). Further, in test [14], the luciferase signal is 56 AU (inactive). Also, the log fold change Tl+ flux is -0.0589 (inactive) in the test with F380Y; 0.0223 (inactive) in the test with F380Y/beta1; 0.0202 (inactive) in the test on F380Y/beta2Delta; 0.0227 (inactive) with F380Y/beta4; 0.0259 (inactive) in [15].

On to `CCCNC(=O)NS(=O)(=O)c1ccc(Cl)cc1`, for which the nuclear beta-catenin stimulation is 4.6% (inactive) in test [1] (at 10 µM) and 8.3% in [1] (stimulation, at 2 µM). The insulin secretion stimulation in test [2] is 1.5% (inactive). Moreover, the viability decrease in [3] is 4.6% (inactive). The tube area decrease in test [4] is -1.2% (inactive). In [5], the GLP1 secretion stimulation is 6.4% (inactive). In addition, the inhibition of viability in [6] was 2.7% (inactive). Moreover, the viability decrease (inhibition) in test [7] was -4.3% (inactive); in test [8] it was -8.8% (inactive). Also, the inhibition in test [9] is 14.6% (inactive). Further, in [10], the mean signal is 243 (inactive). Moreover, in test [11], the red/green cell ratio (normalised) is 1.2 (inactive). Also, the normalised cell number in test [11] (setting [16]) stood at 1.08; in [11] (setting [17]) it was 1.29. Also, the z-score in [12] (setting [18]) was -0.244 (inactive) and -0.535 (inactive); in test [12] (setting [19]), -0.188 and -0.232. The remaining NAD in test [13] was 10 nM (inactive). The luciferase signal in [14] is 276 AU (active). In addition, the log fold change Tl+ flux in the test on F380Y is -0.0312 (inactive); with F380Y/beta1, 0.0557 (inactive); in the test on F380Y/beta2Delta, -0.00553 (inactive); in the test on F380Y/beta4 it was 0.0279 (inactive); in [15], -0.0083 (inactive).

`C[C@H](CS)C(=O)N1CCC[C@H]1C(=O)O`: the nuclear beta-catenin stimulation in test [1] (at 10 µM) was 0.8% (inactive); in test [1] (stimulation, at 2 µM) it was 0.9%. Moreover, the insulin secretion stimulation in test [2] was -2.3% (inactive). For the same compound, the viability decrease in test [3] is -11.6% (inactive). Further, the tube area decrease in test [4] is 12.5% (inactive). Further, the GLP1 secretion stimulation in test [5] was 2.3% (inactive). In addition, the inhibition of viability in [6] is -2.6% (inactive). The viability decrease (inhibition) is 27.6% (inactive) in test [7] and -2.15% (inactive) in test [8]. Besides, in [9], the inhibition was -3.72% (inactive). Moreover, the mean signal in test [10] is 261 (inactive). Besides, in test [11], the red/green cell ratio (normalised) was 1.1 (inactive). The normalised cell number in [11] (setting [16]) amounted to 1.01; in test [11] (setting [17]) it was 1.1. Further, the z-score was -0.272 (inactive) and -0.072 (inactive) in test [12] (setting [18]); -0.06 and -1.18 in test [12] (setting [19]). The remaining NAD in test [13] was 10 nM (inactive). Also, in test [14], the luciferase signal is 52 AU (inactive). In addition, the log fold change Tl+ flux in the test with F380Y is -0.0244 (inactive); in the test with F380Y/beta1 it was -0.0696 (inactive); with F380Y/beta2Delta, 0.00669 (inactive); with F380Y/beta4, 0.0146 (inactive); in [15], 0.0254 (inactive).

`CCCCC1=NC2(CCCC2)C(=O)N1Cc1ccc(-c2ccccc2-c2nn[nH]n2)cc1`: the nuclear beta-catenin stimulation in test [1] (at 10 µM) was 1.9% (inactive); in [1] (stimulation, at 2 µM), 0.1%. Moreover, the insulin secretion stimulation in [2] is 1.8% (inactive). Also, the viability decrease in [3] was -43% (inactive). In addition, in [4], the tube area decrease is -17.7% (inactive). Moreover, the GLP1 secretion stimulation in test [5] is -0.1% (inactive). Besides, in [6], the inhibition of viability is -0.43% (inactive). Also, the figures for the viability decrease (inhibition) in test [7] and in [8] were -11.7% (inactive) and -12.4% (inactive), respectively. In [9], the inhibition was -3.55% (inactive). Moreover, the mean signal in test [10] is 269 (inactive). For the same compound, the red/green cell ratio (normalised) in [11] is 1.43 (inactive). The normalised cell number in test [11] (setting [16]) stood at 0.82; in test [11] (setting [17]) it was 1.18. The z-score is -0.829 (inactive) in [12] (setting [18]) and -0.504 in test [12] (setting [19]). The remaining NAD in test [13] was 10 nM (inactive). Moreover, the luciferase signal in test [14] is 56 AU (inactive). For the same compound, the log fold change Tl+ flux is 0.0685 (inactive) with F380Y; 0.0995 (active) in the test with F380Y/beta1; 0.0508 (inactive) in the test with F380Y/beta2Delta; 0.0736 (inactive) in the test on F380Y/beta4; -0.00804 (inactive) in [15].
